An excerpt weighted towards active compounds, which were near 5.9% of everything screened.
HSF-1 act – HSF-1 activators, primary screen, NIH3T3-HGL cells, MG132 stress, luminescence, single point. NIH3T3-HGL HSF-1 luciferase reporter, 8 h; 100% = twice DMSO control signal. activation, % at 9 µM. 300,000 compounds, 1.7% hits;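 active = mean replicate activation of at least 50% with a set share of replicates each reaching 50%; inconclusive = only one of those two conditions met; inactive = mean below 50% and too few replicates reaching it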;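 note: 0% = median of the neutral control wells and 100% = twice that signal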
HSP90 inh – HSP90 inhibitors, primary screen, cell lysate, luminescence; Rabbit reticulocyte lysate, luciferase refolding luminescence, 3 h; Heat shock protein HSP 90 (rabbit reticulocyte lysate; luciferase refolding); 290,000 compounds, 0.91% hits; AID 1789, 2009; inhibition, % at 5.6 µM;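 active = inhibition above the screen-wide mean plus 3 SD, computed separately per campaign, cut at about 16% in these data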;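 note: 0% = DMSO wells and 100% = 60 µM geldanamycin wells; inhibitors lower the luminescence because luciferase stays unfolded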
HSF1 inhib – HSF1 inhibitors in luciferase reporter cells, primary screen, cell-based, NIH3T3, luminescence; NIH3T3-HGL HSE-luciferase, MG132-induced, luminescence 8 h; active compounds read low; activity change, negative = inhibition, % at 7.5 µM (by protocol); AID 2098, 2009; 300,000 compounds, 0.77% hits;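 active = more than half of replicate wells show activity change below -50%, luminescence cut by over half; inconclusive = some wells, but at most half, below -50%; inactive = no replicate well below -50%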;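 note: luciferase reports HSF-1 transcriptional activity via heat shock element; 0% = median of DMSO wells and -100% = zero luminescence signal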
FXN GAA850 act – FXN promoter activators, primary screen, cell-based, luciferase luminescence, HEK293 lucGAA850. HEK293 lucGAA850 FXN promoter luciferase reporter, 24 h; percent of 10 µM SAHA response. 360,000 compounds, 0.56% hits. activation, % at 6 µM;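 active = activation above the average of all compounds screened plus 3 SD, cutoff fixed separately per campaign, cut at about 7.5% in these data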;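 note: 0% = DMSO wells and 100% = 10 µM SAHA wells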
AHR activator – AHR activators, primary screen, cell-based, luminescence, luciferase reporter, human | Aryl hydrocarbon receptor (Homo sapiens), P35869 | AHR-responsive luciferase reporter cells | activation, % at 5 µM | 320,000 compounds, 2.5% hits | AID 2796, 2010; in the data active = activation above about 47%;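 note: 0% = vehicle wells and 100% = reference agonist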
DAX1 inh – DAX1 (NR0B1) inhibitors, primary screen, cell-based, HEK293, Gal4-DAX1, luciferase luminescence; Nuclear receptor subfamily 0 group B member 1 (Homo sapiens), P51843; HEK293 Gal4-DAX1 luciferase reporter; inhibition, % at 6.75 µM; 340,000 compounds, 0.99% hits;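 active = inhibition above the mean over all tested compounds plus 3 SD, cut at about 4.2% in these data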;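 note: 0% = DAX1-transfected cells with DMSO and 100% = empty-vector control cells with DMSO; inhibition shows as a rise in luminescence from relieved DAX1 repression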
Target sequence (P51843 207-470 limits assumed): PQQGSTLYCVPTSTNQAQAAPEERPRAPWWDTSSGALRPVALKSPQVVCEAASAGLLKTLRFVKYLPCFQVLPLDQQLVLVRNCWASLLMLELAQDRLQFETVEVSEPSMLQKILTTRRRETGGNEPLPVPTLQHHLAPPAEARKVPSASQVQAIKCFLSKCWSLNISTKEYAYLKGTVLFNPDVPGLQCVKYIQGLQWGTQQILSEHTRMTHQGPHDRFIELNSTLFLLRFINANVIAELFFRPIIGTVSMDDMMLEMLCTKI
GAA30 FXN cntr – GAA30 FXN promoter activators, confirmation, counter-screen for GAA850 frataxin promoter activator project, cell-based, luminescence, HEK293, lucGAA30, triplicate; activation, % at 6 µM; shares compounds with FXN GAA850 act; 1,900 compounds, 66% hits; HEK293 lucGAA30 FXN promoter luciferase, 24 h; DMSO = 0%, 5 µM ipriflavone = 100%;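 active = mean activation above the mean of solvent-only control wells plus 3 SD, cut at about 22% in these data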;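 note: counterscreen of GAA850 promoter hits where activity marks nonselective or luminescence artifacts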
FXN GAA850 conf – FXN GAA850 promoter activators in reporter cells, confirmation, cell-based, luminescence, HEK293 lucGAA850, triplicate; shares compounds with FXN GAA850 act; HEK293 lucGAA850 FXN promoter luciferase reporter, 24 h; 100% = activation by SAHA; activation, % at 6 µM; 1,900 compounds, 86% hits;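 active = mean activation above a set limit taken from the primary screen, cut at about 8% in these data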;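 note: 0% = DMSO wells and 100% = 10 µM SAHA wells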
* marks the source's active call; other numbers are inactive results.

How did Cc1ccc(/C=C/c2nc3ccccc3[nH]2)o1 do in these assays?
HSF-1 act: 10; HSP90 inh: -1; HSF1 inhib: -1; FXN GAA850 act: 8.9*; AHR activator: 45; DAX1 inh: 1; GAA30 FXN cntr: 114*; FXN GAA850 conf: 38*

How did COC(=O)c1ccc(NC(=O)CSC2=NCCN2)cc1 do in these assays?
HSF-1 act: -12; HSP90 inh: 1; HSF1 inhib: -7; FXN GAA850 act: 10.0*; AHR activator: 1; DAX1 inh: -1; GAA30 FXN cntr: 34*; FXN GAA850 conf: 16*

What do the screens show for `CCOC(=O)c1cnc(SCc2ccc(C)cc2)nc1N`?
HSF-1 act: inconclusive; HSP90 inh: -1; HSF1 inhib: 32; FXN GAA850 act: 7.8*; AHR activator: -8; DAX1 inh: 1; GAA30 FXN cntr: 86*; FXN GAA850 conf: 27*

How did C=CCCC(=O)N1CCC(n2nccc2NC(=O)c2ccccc2C)CC1 do in these assays?
HSF-1 act: -3; HSP90 inh: -4; HSF1 inhib: 0; FXN GAA850 act: 0; AHR activator: -2; DAX1 inh: 0

Results for Cc1ccc(N2CC(C(=O)N3CCC(C(=O)Nc4nnc(C(C)C)s4)CC3)CC2=O)cc1 (stereo not given) ?
HSF-1 act: 15; HSP90 inh: -2; HSF1 inhib: 0; FXN GAA850 act: -1; AHR activator: 1; DAX1 inh: -1

Results for CN(C)c1ccc(C(=O)/C=C/c2cccnc2)cc1 ?
HSF-1 act: 52*; HSP90 inh: -3; HSF1 inhib: 22; FXN GAA850 act: 8.8*; AHR activator: 18; DAX1 inh: 0; GAA30 FXN cntr: 119*; FXN GAA850 conf: 37*

How did Brc1ccc2oc(-c3ccn[nH]3)cc2c1 do in these assays?
HSF-1 act: 57*; HSP90 inh: 2; HSF1 inhib: 30; FXN GAA850 act: 7.8*; AHR activator: -8; GAA30 FXN cntr: 116*; FXN GAA850 conf: 38*

What do the screens show for `COc1ccc(NC(=O)CC2CC3CCC2C3)cc1S(=O)(=O)N1CCOCC1` (stereo not given)?
FXN GAA850 act: 1; AHR activator: 3; DAX1 inh: -2

Results for Fc1ccc(NC(=S)Nc2cccc3cnccc23)cc1 ?
HSF-1 act: 38; HSP90 inh: -6; HSF1 inhib: 18; FXN GAA850 act: 1; AHR activator: 11; DAX1 inh: -1

How did CCCCSc1nc2c([nH]1)c(=S)n(C)c(=O)n2C do in these assays?
FXN GAA850 act: 19*; DAX1 inh: -1; GAA30 FXN cntr: 14; FXN GAA850 conf: 15*

How did NC(=O)C1CCN(c2nc(-c3ccccc3F)cs2)CC1 do in these assays?
FXN GAA850 act: 2; AHR activator: 12; DAX1 inh: 0

What do the screens show for `CCCC(CC)Sc1nc2c([nH]1)c(=S)n(C)c(=O)n2C` (stereo not given)?
FXN GAA850 act: 15*; DAX1 inh: -2; GAA30 FXN cntr: 17; FXN GAA850 conf: 14*

How did Nc1nc2ccccc2n1S(=O)(=O)c1ccccc1 do in these assays?
FXN GAA850 act: 2

How did CC(=O)c1cccc(Nc2c3c(nc4ccccc24)CCC3)c1 do in these assays?
HSF-1 act: -4; HSP90 inh: 2; HSF1 inhib: -3; FXN GAA850 act: -6; AHR activator: 4; DAX1 inh: -2

Results for C[C@@H]1CN([C@@H](C)CO)C(=O)c2c(c3ccccc3n2C)-c2ccccc2CO[C@H]1CN(C)C(=O)[C@H](C)c1ccccc1 ?
FXN GAA850 act: -8; DAX1 inh: -1

What do the screens show for `O=c1c2cc(NC(=S)NCc3cccnc3)ccc2nc2n1CCCCC2`?
HSF-1 act: 11; HSP90 inh: 1; HSF1 inhib: 10; FXN GAA850 act: 0; AHR activator: 17; DAX1 inh: 0

What do the screens show for `O=C(CSc1nc2ccccc2o1)NC1CCCC1`?
HSF-1 act: 28; HSP90 inh: 1; HSF1 inhib: 15; FXN GAA850 act: 7.6*; AHR activator: -1; DAX1 inh: -1; GAA30 FXN cntr: 3; FXN GAA850 conf: 2

Results for COc1ccc(NC(=S)Nc2cccc3cnccc23)cc1 ?
HSF-1 act: 31; HSP90 inh: -1; HSF1 inhib: 23; FXN GAA850 act: 2; AHR activator: 27; DAX1 inh: 0

What do the screens show for `CC(=O)Oc1ccc(C(=O)Cc2ccccn2)c(O)c1`?
HSF-1 act: 1; HSP90 inh: 0; HSF1 inhib: -1; FXN GAA850 act: 11*; AHR activator: 0; DAX1 inh: 0; GAA30 FXN cntr: 23*; FXN GAA850 conf: 12*

What do the screens show for `CCN(Cc1ccc(OC)c(F)c1)C(=O)c1cc2ccccc2o1`?
HSF-1 act: 13; HSP90 inh: 1; HSF1 inhib: 10; FXN GAA850 act: 8.5*; AHR activator: -1; DAX1 inh: 0; GAA30 FXN cntr: 34*; FXN GAA850 conf: 17*

What do the screens show for `CC1CC(=O)N(CC(=O)Nc2cccc(F)c2)c2ccccc2S1(=O)=O` (stereo not given)?
HSF-1 act: 28; HSP90 inh: 0; HSF1 inhib: 4; FXN GAA850 act: -1; AHR activator: 3; DAX1 inh: 0

How did c1cnc(SCCOc2ccc3c(c2)CCC3)nc1 do in these assays?
HSF-1 act: 57*; HSP90 inh: 1; HSF1 inhib: 26; FXN GAA850 act: 8.2*; AHR activator: 2; DAX1 inh: 7.6*; GAA30 FXN cntr: 101*; FXN GAA850 conf: 38*

How did C[C@H](CO)N1C[C@H](C)[C@H](CN(C)C(=O)N[C@H](C)c2ccccc2)OCc2ccccc2-c2c(n(C)c3ccccc23)C1=O do in these assays?
FXN GAA850 act: 14*; DAX1 inh: 0; GAA30 FXN cntr: -6; FXN GAA850 conf: 4

Screening results as filed in PubChem.
